Results on seven compounds are retold here after PubChem BioAssay (Tox21).

Assay [1] is described as follows: Nuclear factor erythroid 2-related factor 2/antioxidant responsive element (Nrf2/ARE) small molecule agonists: qHTS cell viability counter screen in human keratinocytes (AID 1919968; active = well fitted curve in the direction sought with a large enough effect in the repeat runs; an effect the other way counts as inactive or inconclusive; also: nearly all actives have a fitted effect of over 55% in size; also: potency is read from the fitted curve at half-maximal effect). An outline of the steps:
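KeratinoSens cells (HaCaT keratinocytes stably carrying an ARE-luciferase reporter) were seeded at 1,500 cells/well and rested 5 h at 37 C/5% CO2. They were then exposed to compounds in DMSO for 23 h. Viability was read by CellTiter-Fluor fluorescence after 1 h.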

Assay [2] is described as follows: Nuclear factor erythroid 2-related factor 2/antioxidant responsive element (Nrf2/ARE) small molecule agonists: luciferase reporter gene qHTS assay in human keratinocytes (AID 1919969). Also: nearly all actives have a fitted effect of over 35% in size. For orientation: In a reporter assay the amount or activity of a reporter protein is the signal.
Assay [3] deals with Gonadotropin-releasing hormone receptor (Homo sapiens) (UniProt P30968). Description: Human gonadotropin-releasing hormone receptor (GnRHR) small molecule agonists, calcium flux assay in GnRHR-HEK293 cells (AID 1920063). Also: nearly all actives have a fitted effect of over 35% in size. An outline of the steps:
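HEK293 cells stably expressing human GnRHR were plated 18 h at 37 °C, loaded with calcium dye 1 h at 37 °C, then given compound in agonist mode; fluorescence (Ex/Em 480/540) read kinetically for 3 min at 1 s intervals.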

The target in assay [4] is KiSS-1 receptor (Homo sapiens) (UniProt Q969F8). Description: Human kisspeptin (KISS1R) small molecule agonists, calcium flux assay in KISS1R-HEK293 cells (AID 1920064; active = well fitted curve in the direction sought with a large enough effect in the repeat runs; an effect the other way counts as inactive or inconclusive). An outline of the steps:
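HEK293 cells stably expressing human KISS1R were plated 18 h at 37 °C, loaded with calcium dye for 1 h at 37 °C, then given compound by pin tool. Fluorescence (Ex/Em 480/540) was read kinetically for 3 min.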
For orientation: Calcium assays in cells follow changes in intracellular calcium, usually with a dye or a luminescent sensor.

Assay [5] can be described thus: G protein-coupled receptor (GPCR) small molecule agonists, calcium flux assay: HEK293 wild type cell line counter screen (AID 1920065). Put shortly:
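Cells were plated and cultured 18 h at 37 C/5% CO2, then loaded with calcium dye for 1 h at 37 C. Compounds in DMSO were pin-transferred in agonist mode, and fluorescence (Ex/Em 480/540) was read kinetically for 3 min at 1 s intervals.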

The nature of assay [6]: p53 small molecule agonists, cell-based qHTS assay with human liver microsomes (AID 1963577).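 Also: p53 response element beta-lactamase reporter cells with liver microsomes plus NADPH.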 An outline of the steps:
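Metabolically competent format: test substances, human liver microsomes and NADPH (both 0.5 mg/mL final) incubated with p53RE-bla cells 16 h at 37 C. Beta-lactamase reporter signal then quantified by fluorescence.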
(In general: Quantitative high-throughput screening tests each substance at several concentrations.)

Assay [7] is described as follows: p53 small molecule agonists, cell-based qHTS assay with rat liver microsomes (AID 1963578). Put shortly: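 Each plate received p53RE-bla cells, then compound, then rat liver microsomes and NADPH (both 0.5 mg/mL final). Plates were held 16 h at 37 C, and beta-lactamase activity was detected with LiveBLAzer over 2 h.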
A short description of assay [8]: p53 small molecule agonists, cell-based qHTS assay with human liver microsomes: qHTS cell viability counter screen (AID 1963579). Also: nearly all actives have a fitted effect of over 45% in size. Put shortly: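 Tox21 library compounds, delivered from DMSO stocks, were tested on p53RE-bla cells together with 0.5 mg/mL human liver microsomes and 0.5 mg/mL NADPH (final) over 16 h at 37 C; CellTiter-Glo luminescence served as the cytotoxicity measure.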

Assay [9] is described as follows: p53 small molecule agonists, cell-based qHTS assay with rat liver microsomes: qHTS cell viability counter screen (AID 1963580). Also: nearly all actives have a fitted effect of over 45% in size. Put shortly: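 In HCT-116 cells carrying a p53 response element-bla reporter, compounds were metabolically activated in situ by rat liver microsomes with NADPH over 16 h. Cell ATP content then served as the cytotoxicity measure.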
The nature of assay [10]: p53 small molecule agonists, cell-based qHTS assay: qHTS cell viability counter screen (AID 1963581). Also: nearly all actives have a fitted effect of over 45% in size. Put shortly: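 p53RE-bla HCT-116 cells were exposed to compounds for 16 h at 37 C; after the beta-lactamase FRET read in the same wells, CellTiter-Glo was added and luminescence (intracellular ATP) read after 30 min at room temperature.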
The nature of assay [11]: p53 small molecule agonists, cell-based qHTS assay (AID 1963582; active = well fitted activation curve with a large enough effect in the signal ratio in the repeat runs, not every such curve was filed as active; the % refers to the signal ratio). Put shortly:
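p53RE-bla beta-lactamase reporter cells rested 5 h at 37 C/5% CO2, then received compounds in DMSO by pin transfer and were incubated 16 h at 37 C. LiveBLAzer B/G FRET substrate was loaded for 2 h at room temperature before fluorescence reading.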

In assay [12] the target is 5-hydroxytryptamine receptor 2A (Homo sapiens) (UniProt P28223). The assay can be described thus: 5-hydroxytryptamine receptor 2A (HTR2A) small molecule antagonists, cell-based qHTS assay (AID 1963586). Also: nearly all actives have a fitted effect of over 45% in size. Also: potency is read from the fitted curve at half-maximal effect. Put shortly:
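Antagonist-mode intracellular calcium assay: DOI (4 nM) added after 5 min compound pre-incubation at room temperature to dye-loaded HTR2A-CHO cells. Fluorescence followed for 3 min, sampled every second.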

Assay [13] has the same target. The assay can be described thus: 5-hydroxytryptamine receptor 2A (HTR2A) small molecule agonists, cell-based qHTS assay (AID 1963587). Also: nearly all actives have a fitted effect of over 30% in size. Also: potency is read from the fitted curve at half-maximal effect. An outline of the steps:
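HTR2A-CHO cells, plated 18 h at 37 C/5% CO2, dye-loaded 1 h at 37 C; compounds in DMSO added by pin tool (agonist mode). Intracellular calcium flux read as kinetic fluorescence on FDSS over 2 min at 1 s intervals.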

Assay [14] has as its target Muscarinic acetylcholine receptor M1 (Homo sapiens) (UniProt P11229). The assay can be described thus: Cholinergic receptor muscarinic 1 (CHRM1) small molecule antagonists, cell-based qHTS assay (AID 1963588). Also: nearly all actives have a fitted effect of over 40% in size. Also: potency is read from the fitted curve at half-maximal effect. An outline of the steps:
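CHRM1-CHO calcium-flux assay, antagonist mode. Cells were seeded 18 h, dye-loaded 1 h at 37 C and given compound for 5 min at RT, then acetylcholine was added at 50nM. FDSS fluorescence was read 3 min; 15 concentrations, three runs.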

The target is the same in assay [15]. Description: Cholinergic receptor muscarinic 1 (CHRM1) small molecule agonists, cell-based qHTS assay (AID 1963589). Also: nearly all actives have a fitted effect of over 35% in size. An outline of the steps:
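CHO cells stably expressing human CHRM1, seeded 18 h at 37 C/5% CO2, dye-loaded 1 h at 37 C, then given compound in agonist mode; intracellular calcium fluorescence read kinetically at 1 s intervals. Fifteen concentrations, three independent runs.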

Assay [16] addresses Beta-2 adrenergic receptor (Homo sapiens) (UniProt P07550). Description: Adrenergic beta2 receptor (ADRB2) small molecule antagonists, cell-based qHTS assay (AID 1963592). Also: series mostly up to about 92 µM; nearly all actives have a fitted effect of over 50% in size. Put shortly:
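Cells (CHO, stable ADRB2 overexpression) incubated 18-20hr at 37C; compounds added from DMSO; agonist mix (1nM isoproterenol, 100uM IBMX, 25uM Ro-20-1724) added; 0.5hr RT; d2-cAMP and anti-cAMP-cryptate added; 1hr RT; 665/615 nm read.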

For assay [17], the target named is D(2) dopamine receptor (Homo sapiens) (UniProt P14416). The assay can be described thus: Dopamine D2 receptor (DRD2) small molecule agonists, cell-based qHTS assay (AID 1963594). Also: nearly all actives have a fitted effect of over 35% in size. An outline of the steps: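 HEK293 cells stably expressing DRD2 were cultured 24 h at 37 C, then given Ro20-1724 (0.1 mM final) and compounds for 10 min at room temperature. NKH477 (200nM) was then added for 30 min. cAMP was read by HTRF.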
Sequence of D(2) dopamine receptor (Homo sapiens) (P14416 whole entry, looked up): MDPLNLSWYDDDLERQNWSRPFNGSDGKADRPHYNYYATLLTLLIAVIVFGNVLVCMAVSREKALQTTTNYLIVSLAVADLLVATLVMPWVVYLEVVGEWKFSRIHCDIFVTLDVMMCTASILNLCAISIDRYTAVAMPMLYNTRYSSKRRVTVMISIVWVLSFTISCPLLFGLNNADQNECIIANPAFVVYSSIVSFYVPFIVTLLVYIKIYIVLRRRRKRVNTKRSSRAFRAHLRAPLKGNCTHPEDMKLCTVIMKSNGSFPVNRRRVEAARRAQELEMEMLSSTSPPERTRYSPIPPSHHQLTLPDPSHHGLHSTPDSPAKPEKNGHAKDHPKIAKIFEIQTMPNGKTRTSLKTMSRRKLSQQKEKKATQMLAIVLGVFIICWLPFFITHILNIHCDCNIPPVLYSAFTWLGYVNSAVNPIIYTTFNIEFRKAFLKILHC

Assay [18] can be described thus: cAMP Responsive Elements (CRE) small molecule agonists, cell-based qHTS assay (AID 1963590). An outline of the steps:
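CRE-bla HEK 293T cells in DMEM with 10% dialyzed FBS, NEAA, pyruvate and 25 mM HEPES were plated 18 h at 37 C/5% CO2, then exposed to compounds in DMSO for 3 h before LiveBLAzer B/G FRET substrate addition.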

Assay [19] can be described thus: cAMP Responsive Elements (CRE) small molecule antagonists, cell-based qHTS assay (AID 1963591; active = well fitted inhibition curve with a large enough effect in the signal ratio in the repeat runs, not every such curve was filed as active; the % refers to the signal ratio). Put shortly: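 CRE-bla HEK293T cells were plated 18 h at 37 °C/5% CO2, pinned with compound in DMSO, then stimulated with NKH477 at 0.25 uM final for 3 h. LiveBLAzer B/G FRET substrate was added and plates incubated 2 h at room temperature.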
Assay [20] concerns the target D(2) dopamine receptor (Homo sapiens) (UniProt P14416). The assay can be described thus: Dopamine D2 receptor (DRD2) small molecule antagonists, cell-based qHTS assay (AID 1963595; active = well fitted inhibition curve with a large enough effect in the signal ratio in the repeat runs, with a control signal flat; the % refers to the signal ratio). An outline of the steps:
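Cells were plated and grown for 24 h at 37 °C. Ro20-1724 (0.1 mM final) went in first, then compound for 10 min. NKH477 (200 nM) with quinpirole (12 nM) followed for 30 min at RT, then HTRF detection reagents for 1 h.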

Values joined by “and” are separate entries in the source; they are usually repeats but may differ in a detail not shown here. Equal entries are not always repeated. Inconclusive results are not listed. A structure can be active in one record and inactive in another. Active and inactive are the calls of the source. Unless noted, calls follow the shape of the full dose curve.

Sequence of Gonadotropin-releasing hormone receptor (Homo sapiens) (P30968 whole entry, looked up): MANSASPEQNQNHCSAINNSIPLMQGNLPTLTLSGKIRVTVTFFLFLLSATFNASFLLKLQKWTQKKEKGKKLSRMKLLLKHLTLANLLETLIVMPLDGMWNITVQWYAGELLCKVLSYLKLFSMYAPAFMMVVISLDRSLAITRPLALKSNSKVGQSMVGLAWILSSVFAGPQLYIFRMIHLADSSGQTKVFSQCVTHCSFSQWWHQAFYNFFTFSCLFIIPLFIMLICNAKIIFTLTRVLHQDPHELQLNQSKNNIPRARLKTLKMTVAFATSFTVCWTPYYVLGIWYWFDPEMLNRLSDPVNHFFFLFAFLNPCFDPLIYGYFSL
Sequence of Beta-2 adrenergic receptor (Homo sapiens) (P07550 whole entry, looked up): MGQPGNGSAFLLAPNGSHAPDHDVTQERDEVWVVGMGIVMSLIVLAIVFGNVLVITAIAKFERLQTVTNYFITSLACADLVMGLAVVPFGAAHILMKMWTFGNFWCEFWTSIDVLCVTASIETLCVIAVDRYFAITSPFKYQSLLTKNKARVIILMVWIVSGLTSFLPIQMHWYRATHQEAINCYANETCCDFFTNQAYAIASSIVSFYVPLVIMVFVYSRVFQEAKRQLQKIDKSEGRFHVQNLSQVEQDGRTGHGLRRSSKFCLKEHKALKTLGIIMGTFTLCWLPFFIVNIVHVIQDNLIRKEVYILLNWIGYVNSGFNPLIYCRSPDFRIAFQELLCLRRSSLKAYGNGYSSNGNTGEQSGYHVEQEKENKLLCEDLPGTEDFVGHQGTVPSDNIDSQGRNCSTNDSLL
Sequence of 5-hydroxytryptamine receptor 2A (Homo sapiens) (P28223 whole entry, looked up): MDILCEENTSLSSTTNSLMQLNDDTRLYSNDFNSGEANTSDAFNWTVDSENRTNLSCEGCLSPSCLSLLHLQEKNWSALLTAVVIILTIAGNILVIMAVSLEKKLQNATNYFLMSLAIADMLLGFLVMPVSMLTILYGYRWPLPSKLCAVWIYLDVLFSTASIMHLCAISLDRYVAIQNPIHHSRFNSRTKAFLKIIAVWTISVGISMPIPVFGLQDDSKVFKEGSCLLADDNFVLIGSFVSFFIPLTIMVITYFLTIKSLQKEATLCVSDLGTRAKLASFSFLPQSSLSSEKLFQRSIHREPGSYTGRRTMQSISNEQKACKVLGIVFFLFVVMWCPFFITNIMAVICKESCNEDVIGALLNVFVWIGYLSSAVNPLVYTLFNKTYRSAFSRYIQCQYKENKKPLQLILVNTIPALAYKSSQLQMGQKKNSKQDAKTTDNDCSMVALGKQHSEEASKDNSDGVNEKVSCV
Sequence of Muscarinic acetylcholine receptor M1 (Homo sapiens) (P11229 whole entry, looked up): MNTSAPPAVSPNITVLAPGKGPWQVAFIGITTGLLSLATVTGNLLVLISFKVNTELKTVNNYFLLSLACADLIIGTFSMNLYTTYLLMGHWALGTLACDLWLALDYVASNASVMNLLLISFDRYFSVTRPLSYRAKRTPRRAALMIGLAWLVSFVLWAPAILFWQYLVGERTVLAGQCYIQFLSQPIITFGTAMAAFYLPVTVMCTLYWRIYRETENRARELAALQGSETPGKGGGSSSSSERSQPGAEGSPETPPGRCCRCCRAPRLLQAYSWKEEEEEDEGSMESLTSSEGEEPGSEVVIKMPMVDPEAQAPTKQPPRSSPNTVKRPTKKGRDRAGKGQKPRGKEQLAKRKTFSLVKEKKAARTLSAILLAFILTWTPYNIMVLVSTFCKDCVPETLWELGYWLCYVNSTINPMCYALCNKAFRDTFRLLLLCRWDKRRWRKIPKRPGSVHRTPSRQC
Sequence of KiSS-1 receptor (Homo sapiens) (Q969F8 whole entry, looked up): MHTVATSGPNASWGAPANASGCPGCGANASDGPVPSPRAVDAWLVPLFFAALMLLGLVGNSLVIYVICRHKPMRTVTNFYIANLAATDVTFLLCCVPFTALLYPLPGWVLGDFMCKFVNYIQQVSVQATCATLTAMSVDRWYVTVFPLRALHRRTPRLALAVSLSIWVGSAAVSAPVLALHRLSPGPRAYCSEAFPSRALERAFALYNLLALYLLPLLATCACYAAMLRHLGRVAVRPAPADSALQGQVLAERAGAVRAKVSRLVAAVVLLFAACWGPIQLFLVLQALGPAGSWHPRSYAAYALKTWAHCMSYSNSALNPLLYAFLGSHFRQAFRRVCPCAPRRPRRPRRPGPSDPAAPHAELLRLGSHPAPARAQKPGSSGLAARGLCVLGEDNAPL

Take `O=S1OCC2C(CO1)C1(Cl)C(Cl)=C(Cl)C2(Cl)C1(Cl)Cl` (centres undefined): the Potency in assay [1] was 48.6 µM (active) and 61.1 µM (active); in assay [13], 43.7 µM (active) and inactive; in assay [14], 37.5 µM (active) and inactive. The Potency result in [2], in assay [3], in assay [4], in [5], in [6] and in assay [7] was “inactive” each time. In addition, the Potency result in assay [8], in assay [9], in [10], in [11], in assay [12] and in [15] was “inactive” each time. For the same compound, the Potency entry in assay [16] and in assay [17] was “inactive” in each case.

With `CN1CCC(N(Cc2ccccc2)c2ccccc2)CC1`, the Potency entry in [1], in assay [2], in assay [3], in [4], in [5] and in assay [6] was “inactive” in each case. Besides, the Potency entry in assay [7], in [8], in assay [9], in assay [10], in [11] and in [13] was “inactive” throughout. Also, the Potency result in assay [18], in assay [19], in [16], in assay [17] and in assay [20] was “inactive” throughout. In addition, in [12], the Potency is 2.59 µM (active).

`CCCCCCCCSC(=O)Oc1cc(Cl)nnc1-c1ccccc1`: the Potency entry in assay [1], in assay [2], in [3], in [4], in assay [5] and in [6] was “inactive” each time. Moreover, the Potency result in assay [7], in [8], in [9], in assay [10], in assay [11] and in assay [12] was “inactive” throughout. The Potency entry in assay [13], in assay [14], in assay [18], in [19], in [16] and in [17] was “inactive” in each case. The Potency result in [20] is “inactive”.

Take `c1ccc(P(c2ccccc2)c2ccccc2)cc1`: the Potency entry in assay [1], in assay [2], in assay [3], in assay [4], in assay [5] and in [6] was “inactive” throughout. The Potency entry in assay [7], in [8], in assay [9], in [10], in assay [11] and in assay [12] was “inactive” throughout. Besides, the Potency result in assay [13], in assay [15], in [18], in [19], in assay [16] and in [17] was “inactive” throughout. In addition, the Potency entry in assay [20] was “inactive”.

For `COC(C)(C)C`, the Potency result in assay [1], in assay [2], in [3], in [4], in assay [5] and in [6] was “inactive” each time. Besides, the Potency entry in [7], in assay [8], in assay [9], in assay [10], in assay [11] and in assay [12] was “inactive” each time. The Potency result in assay [14], in assay [15], in [18], in [19], in assay [16] and in [17] was “inactive” in each case. The Potency entry in [20] is “inactive”.

As to `C=CC=O`, the Potency entry in assay [1], in assay [2], in assay [3], in assay [4], in assay [5] and in assay [6] was “inactive” throughout. In addition, the Potency result in assay [7], in assay [8], in [9], in assay [10], in [11] and in assay [12] was “inactive” each time. The Potency entry in assay [13], in assay [15], in [18], in assay [19], in assay [16] and in assay [17] was “inactive” each time.

Turning to `COC(=O)NC(=S)Nc1ccccc1NC(=S)NC(=O)OC`, the Potency entry in assay [1], in assay [2], in assay [3], in assay [4], in assay [5] and in assay [6] was “inactive” in each case. Further, the Potency result in assay [7], in assay [8], in assay [9], in [10], in [11] and in assay [12] was “inactive” in each case. Moreover, the Potency entry in assay [14], in [15], in assay [18], in assay [19], in assay [16] and in [17] was “inactive” each time. In [20], the Potency entry is “inactive”.
